The values that follow come from ChEMBL document CHEMBL4513216, “Probing the Open Global Health Chemical Diversity Library for Multistage-Active Starting Points for Next-Generation Antimalarials” (ACS Infect Dis, 2020).

Hit rate of the full screen: of about 68,000 compounds, about 2,700 (4%) showed an effect of 50% or more. The entries come from a sample that favours strong results as a whole.

The assay has as its system Plasmodium berghei. As to the kind of experiment: Screen against P. berghei liver stage (PbLuc), transformed with Luciferase, at 2uM. In kind it is functional, HepG2. The following applies: tested at 2 uM.
Take `CC(C)Oc1cccc(C(=O)C2CCCN(C(=O)c3cncs3)C2)c1` (centres undefined): the INHIBITION is given as 30.07%.

Turning to `CN1CCN(Cc2nnc(C3CCN(C(CO)CO)CC3)n2C)CC1`, the INHIBITION amounted to 59.68%.

Regarding `CC(C)N(C)CC(=O)NCCc1nc(C(F)(F)F)cs1`, the INHIBITION is recorded as -18.28%.

Consider `Cn1cc(Cl)c(C(=O)N2CCC(N3CCc4ccccc4C3)CC2)n1`, for which the INHIBITION is 18.63%.

As for `O=C(c1cnc(C2CC2)s1)N1CCCCC1Cn1cccn1` (centres undefined), the INHIBITION was 21.31%.

Regarding `N#Cc1nc(COc2ccc3c(c2)OCO3)oc1N1CCCCCC1`, the INHIBITION is listed as 18.85%.

Regarding `COc1c(CNC(C)C(=O)NC2CCCC2)c(C(C)C)nn1C` (centres undefined), the INHIBITION was determined as 3.59%.

Take `O=C(Cc1ccc2c(c1)OCO2)N1CCCN(c2ccccc2)CC1`: the INHIBITION is -50.86%.

In the case of `CC(C)CN1CC[C@@H]2[C@H](CC1)N(S(C)(=O)=O)CCS2(=O)=O`, the INHIBITION stood at 30.95%.

Regarding `COCCOc1ccccc1C(=O)N1CCCCC1c1nccs1` (centres undefined), the INHIBITION is on record as 45.75%.

Take `CO[C@H]1CN(C(=O)c2cccc(C)n2)CC[C@@]12CCCO2`: the INHIBITION is recorded as 19.91%.

Consider `O=C(COc1ccc(F)cc1F)N1CCOCC(O)(CN2CCCC2)C1` (centres undefined), for which the INHIBITION came out at 9.43%.

`Cc1nn(C)c(N(C)C)c1CNCc1ccc(Cn2cccn2)cc1`: the INHIBITION is 44.37%.

Regarding `Cc1c(C(=O)O)nnn1-c1cccc2cccnc12`, the INHIBITION was -58.01%.

`Cc1ccn2c(=O)cc(CSCC(=O)Nc3nnc(C(C)C)s3)nc2c1`: the INHIBITION is listed as 4.89%.

Take `O=C(NCCc1ccccc1)N1CCC(C2OCCO2)CC1`: the INHIBITION stood at 5.92%.

As for `CC(NC(=O)c1ccoc1)C(=O)N(C)Cc1ccsc1` (centres undefined), the INHIBITION is listed as -56.89%.

Regarding `COCCN(Cc1ccccn1)C(=O)Nc1cccnc1N1CCCC1`, the INHIBITION was determined as -40.03%.

For the compound `COc1cccc([C@H]2CN(C(C)=O)[C@@H]3CCN(Cc4ccsc4)C[C@H]23)c1`, the INHIBITION is on record as -24.17%.

In the case of `Cc1cc(CNC(=O)N2CCN(Cc3ccccc3)C[C@H]2C)on1`, the INHIBITION was -4.53%.

With `O=C(C1CCC1)N1CCN(Cc2ccc(F)cc2)[C@H]2CS(=O)(=O)C[C@H]21`, the INHIBITION is 5.17%.

Take `COc1ccnc(N2CCC3(CC2)[C@H](O)C[C@@H]3OCCN(C)C)n1`: the INHIBITION is given as -2.96%.

With `COc1ccc(CN2CCc3sccc3C2C)cc1CN1CCOCC1` (centres undefined), the INHIBITION is listed as 56.39%.

On to `Cc1nc(Cn2c(=O)cnc3ccccc32)n(C)n1`, for which the INHIBITION is -48.07%.

As to `CSCC(=O)N(C)Cc1ccc(N(C)C)cc1`, the INHIBITION was -20.68%.

For `Cc1c(C(=O)N(C)C)cccc1N(C)S(C)(=O)=O`, the INHIBITION was -0.02%.

For `COc1ccc(CNCc2ccnc(N3CCOCC3)c2)cc1OC`, the INHIBITION came to 62.13%.

As for `CN(Cc1ccc([S+](C)[O-])cc1)c1ccc(Cl)cn1` (centres undefined), the INHIBITION is on record as 45.82%.

Consider `CS(=O)(=O)N1CCC2(CC1)CC(NCc1ccco1)c1ccccc12` (centres undefined), for which the INHIBITION is listed as -9.53%.

As to `O=C(CSc1nnc(N2CCNCC2)s1)Nc1ccccc1`, the INHIBITION is reported as 48.59%.

On to `Cc1nn(C)c(C)c1C(=O)N1CCN(C(=O)CCC2CCCCC2)CC1`, for which the INHIBITION came to 21.97%.

Regarding `CCCn1ncc(C2CC(=O)NCc3nc4cc(C)ccn4c32)c1C` (centres undefined), the INHIBITION is on record as 48.21%.

With `CC(C)Cn1cnc2ccc(NC(=O)CCCn3cccn3)cc2c1=O`, the INHIBITION is listed as 16.03%.

With `Fc1ccc(CNCc2nnc3n2CC(C(F)(F)F)CC3)cc1` (centres undefined), the INHIBITION stood at 0.85%.

With `Cn1ncnc1CNC1CCCc2cc(F)ccc21` (centres undefined), the INHIBITION is -9.03%.

In the case of `COc1ncccc1NC(=O)N(Cc1ccc(C)o1)C1CC1`, the INHIBITION is reported as 51.21%.

For `COc1ccc(C[C@H]2CN(C3CCOCC3)CC[C@H]2OCC2CC2)cc1`, the INHIBITION turned out to be 68.29%.

As to `O=C(c1cc(COc2ccc3c(c2)OCO3)[nH]n1)N1CCSCC1`, the INHIBITION is 14.46%.

Turning to `CC(=O)N1CCC2(CC1)NC(=O)[C@H]1CN(Cc3cccnc3)C[C@H]12`, the INHIBITION stood at 56.76%.

For `O=C(N1CCCO1)[C@@]12CCO[C@@H]1CCN(Cc1cccs1)C2`, the INHIBITION was determined as 17.31%.

On to `CSc1ccccc1C(=O)N(C)Cc1nncn1C(C)C`, for which the INHIBITION is 36.79%.

Consider `COc1ccc(CCC(=O)N(C(C)C)C2CCOCC2)cc1`, for which the INHIBITION amounted to 20.76%.

Consider `Cc1nc(N2CCN(C)CC2)ncc1C(=O)N1CC[C@](C)(O)[C@H](C)C1`, for which the INHIBITION turned out to be -5.13%.

Consider `Cc1nn(C)c(Cl)c1C1CCCN1C(=O)c1cc[nH]n1` (centres undefined), for which the INHIBITION is 47.57%.

`CCOCC(=O)N1C[C@H]2CCC[C@@]2(COC)C1`: the INHIBITION amounted to 42.4%.

With `O=S(=O)(NCC1OCCc2cn(Cc3ccccn3)nc21)C1CC1` (centres undefined), the INHIBITION came to 50.32%.

Regarding `Cc1cc2nc(C(C)C)cc(N(C)CC3CCN(C(C)C)C3)n2n1` (centres undefined), the INHIBITION came to 5.93%.

As for `Cc1nn(C)c2c(NCc3ccccn3)nc(C(C)C)nc12`, the INHIBITION turned out to be 72.41%.

For `C/C(=C\c1ccccc1)CN1CCCC(c2nnc3n2CCNCC3)C1` (centres undefined), the INHIBITION stood at 36.51%.

As to `O=C(N1CCOCC1)N1CCc2ncc(CN3CCCCC3)n2CC1`, the INHIBITION is recorded as 56.25%.

Take `COc1cccc(COCC(=O)N2CCCC(c3ccn[nH]3)C2)c1` (centres undefined): the INHIBITION came out at 14.97%.

Regarding `CC(C)(C)C(=O)NCCNCc1ccc(Cl)c2cccnc12`, the INHIBITION came out at -53.16%.

`O=C(c1cccc(-c2ccc(F)cc2)c1)N1CCCC(O)(CO)CC1` (centres undefined): the INHIBITION is listed as 35.7%.

`COc1cccc(CC(=O)N2CCC(NCc3c[nH]nc3C)CC2)c1`: the INHIBITION came to 55.06%.
